In PMC4336329 (PLoS ONE, 2015):
The whole screen tested about 310,000 compounds, of which about 14,000 (4.5%) showed an effect of 50% or more. The effect is printed as a negative number. This excerpt belongs to a sample that is enriched for strong results.

Target: human ether-à-go-go-related gene (hERG) potassium channel (human, UniProt Q12809)
Assay: primary screen, population patch clamp on CHO cells stably expressing hERG; higher = less effect of the substance
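Note: peak tail current of the secondary pulse compared with the same well before compound.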

Chain of human ether-à-go-go-related gene (hERG) potassium channel (Q12809 whole entry, looked up): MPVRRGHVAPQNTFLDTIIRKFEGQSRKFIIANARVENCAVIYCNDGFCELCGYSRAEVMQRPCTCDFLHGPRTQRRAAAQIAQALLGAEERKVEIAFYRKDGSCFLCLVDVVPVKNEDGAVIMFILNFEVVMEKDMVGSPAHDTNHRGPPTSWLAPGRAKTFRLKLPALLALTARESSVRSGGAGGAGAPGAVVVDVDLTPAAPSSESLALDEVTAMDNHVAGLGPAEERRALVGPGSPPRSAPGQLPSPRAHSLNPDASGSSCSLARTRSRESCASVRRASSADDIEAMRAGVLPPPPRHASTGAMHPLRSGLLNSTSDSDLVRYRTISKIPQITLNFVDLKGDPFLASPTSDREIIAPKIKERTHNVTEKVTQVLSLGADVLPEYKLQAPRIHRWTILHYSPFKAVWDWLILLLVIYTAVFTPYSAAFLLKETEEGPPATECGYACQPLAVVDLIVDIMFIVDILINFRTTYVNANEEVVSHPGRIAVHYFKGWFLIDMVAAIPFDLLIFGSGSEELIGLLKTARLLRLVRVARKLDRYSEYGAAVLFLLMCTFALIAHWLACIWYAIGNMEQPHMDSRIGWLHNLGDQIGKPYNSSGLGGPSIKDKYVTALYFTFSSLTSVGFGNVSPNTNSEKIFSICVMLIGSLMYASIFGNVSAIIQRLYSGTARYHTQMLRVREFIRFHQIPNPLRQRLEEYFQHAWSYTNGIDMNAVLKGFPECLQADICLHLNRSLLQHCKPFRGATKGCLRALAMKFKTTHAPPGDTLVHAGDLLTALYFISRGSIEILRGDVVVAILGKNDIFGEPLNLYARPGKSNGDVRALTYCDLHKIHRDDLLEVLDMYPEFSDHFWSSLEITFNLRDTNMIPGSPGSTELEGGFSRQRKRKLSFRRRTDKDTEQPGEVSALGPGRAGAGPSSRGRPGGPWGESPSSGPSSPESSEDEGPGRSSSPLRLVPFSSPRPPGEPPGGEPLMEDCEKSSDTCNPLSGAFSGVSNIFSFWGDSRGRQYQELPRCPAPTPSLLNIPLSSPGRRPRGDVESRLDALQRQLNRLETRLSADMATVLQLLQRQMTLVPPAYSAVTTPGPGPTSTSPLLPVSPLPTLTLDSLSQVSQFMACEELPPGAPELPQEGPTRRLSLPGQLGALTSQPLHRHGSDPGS

Going from N#C/C(C(=O)N1CCOCC1)=C1\Nc2ccccc2S1 to COc1ccccc1OCCCCCCN1CCOCC1.O=C(O)C(=O)O, the “hERG current change (%, negative = inhibition) at 10uM” value falls from 2.1% to 0.0271%.

First: CC(=O)NC(Cc1c[nH]c2ccccc12)C(=O)NCc1ccco1 (stereo not shown)
Second: O=C(NCc1ccco1)C1CC(c2ccc(Cl)cc2)=NO1 (stereo not shown)
The “hERG current change (%, negative = inhibition) at 10uM” value of the first is higher: 12.5% for the first, 1.47% for the second.

Going from CCN(CC)S(=O)(=O)c1cccc(NC(=O)COc2ccc(Cl)cc2Br)c1 to CN(C)Cc1nc2ccccc2c(=O)n1CC(=O)Nc1cccc(S(=O)(=O)N2CCOCC2)c1, the “hERG current change (%, negative = inhibition) at 10uM” value falls from 2.59% to -14.4%.

Compared with CCn1c(SCC(=O)Nc2ccc(C(C)=O)cc2)nc2c([nH]c3ccccc32)c1=O, CCOCCCNC(=O)c1ccc(-n2c(=S)[nH]c3ccccc3c2=O)cc1 is higher in “hERG current change (%, negative = inhibition) at 10uM” value: 5.85% for the first, 10.8% for the second.

Going from COc1ccccc1CN1CCN(Cc2ccc(Cl)cc2)CC1.O=C(O)C(=O)O to COc1ccc(CN2CCN(Cc3ccccc3OC)CC2)cc1.O=C(O)C(=O)O, the “hERG current change (%, negative = inhibition) at 10uM” value rises from -62.5% to 2.68%.

Going from COc1cccc(OC)c1OCCN1CCCC1 to COc1cccc(OC)c1OCCOCCN1CCN(C)CC1, the “hERG current change (%, negative = inhibition) at 10uM” value rises from 15.8% to 20.8%.

Compared with COc1cccc(OC)c1OCCN1CCN(C(c2ccccc2)c2ccccc2)CC1, COc1ccccc1OCCCCN1CCN(C(c2ccccc2)c2ccccc2)CC1.O=C(O)C(=O)O is lower in “hERG current change (%, negative = inhibition) at 10uM” value: -72.7% for the first, -73% for the second.

First: COc1ccccc1OCCCCCCN1CCN(C)CC1.O=C(O)C(=O)O
Second: COc1ccccc1CN1CCCCCC1.O=C(O)C(=O)O
The “hERG current change (%, negative = inhibition) at 10uM” value of the first is lower: -5.83% for the first, 11.5% for the second.

Going from CCOc1ccc(NCc2nc3ccccc3n2CCOc2ccccc2)cc1 to COc1ccc(CNc2ccc3c(c2)ncn3-c2ccccc2OC)cc1, the “hERG current change (%, negative = inhibition) at 10uM” value falls from -11.6% to -23%.

Compared with Cc1ccnc(N2CCC(C(=O)NCc3ccc(F)cc3)CC2)n1, O=C(Nc1ccc(S(=O)(=O)N2CCOCC2)cc1)c1ccccc1F is higher in “hERG current change (%, negative = inhibition) at 10uM” value: -12% for the first, 6.32% for the second.

Going from CCOC(=O)N1CCN(CC(O)COc2ccccc2C(C)C)CC1.Cl (stereo not shown) to C=CCc1ccccc1OCC(O)CN1CCN(C(=O)OCC)CC1.Cl (stereo not shown), the “hERG current change (%, negative = inhibition) at 10uM” value falls from -8.87% to -11.3%.

First: C/C(=N\NC(=O)c1ccco1)c1cc(Cl)sc1Cl
Second: CC(=O)NS(=O)(=O)c1ccc(NC(=S)NC(=O)c2ccco2)cc1
The “hERG current change (%, negative = inhibition) at 10uM” value of the first is lower: -6.11% for the first, 2.54% for the second.

Going from S=c1[nH]nc(COc2ccc(Cl)cc2Cl)n1-c1ccccc1 to O=S(=O)(c1ccccc1)N(CC1CO1)c1cc(Cl)ccc1Cl (stereo not shown), the “hERG current change (%, negative = inhibition) at 10uM” value falls from 19.1% to 14.2%.

Going from C/C(=N\Nc1cc(N2CCOCC2)ncn1)c1cccc([N+](=O)[O-])c1 to C/C(=N\Nc1cc(N2CCOCC2)nc(C)n1)c1cccc([N+](=O)[O-])c1, the “hERG current change (%, negative = inhibition) at 10uM” value falls from 4.5% to -60.4%.

Going from C/C(=N\Nc1nc(N2CCOCC2)nc(N2CCOCC2)n1)c1cccc([N+](=O)[O-])c1 to O=C(NCCC(=O)N1CCC2(CC1)NCCc1[nH]cnc12)c1cccc(Br)c1, the “hERG current change (%, negative = inhibition) at 10uM” value rises from -4.76% to 1.5%.

First: COCCCNC(=O)[C@H]1N2C(=O)c3ccccc3C2SC1(C)C (stereo partly shown)
Second: C=CCc1ccccc1OCC(O)CNC (stereo not shown)
The “hERG current change (%, negative = inhibition) at 10uM” value of the first is higher: 15.3% for the first, 12% for the second.

Compared with S=C(NCc1ccco1)N1CCN(Cc2ccc(Cl)cc2Cl)CC1, C=CCc1cc(C)ccc1OCC(O)CN1CCN(c2ccccc2)CC1 (stereo not shown) is lower in “hERG current change (%, negative = inhibition) at 10uM” value: -36.3% for the first, -47.5% for the second.

Compared with O=S(=O)(Nc1ccc(-c2ccc3nncn3n2)cc1)c1ccc(Cl)s1, COc1ccc(CCNC(=S)Nc2ccc(S(=O)(=O)Nc3ncccn3)cc2)cc1OC is higher in “hERG current change (%, negative = inhibition) at 10uM” value: -19.2% for the first, 21.2% for the second.

Going from C=CCc1cc(OC)ccc1OCC(O)CN1CCN(c2ccc(OC)cc2)CC1 (stereo not shown) to C=CCc1cc(OC)ccc1OCC(O)CN1CCN(c2ccc(OC)cc2)CC1.Cl (stereo not shown), the “hERG current change (%, negative = inhibition) at 10uM” value falls from -59.7% to -71.2%.

Going from C=CCc1ccccc1OCC(O)CN(CC)CC.Cl (stereo not shown) to C=CCc1ccccc1OCC(O)CN(C(C)C)C(C)C.Cl (stereo not shown), the “hERG current change (%, negative = inhibition) at 10uM” value falls from -30.5% to -59.2%.

Going from C=CCc1ccccc1OCC(O)CN1CCN(c2ccccc2F)CC1.Cl (stereo not shown) to C=CCc1ccccc1OCC(O)CN1CCN(c2ccccc2OC)CC1.Cl (stereo not shown), the “hERG current change (%, negative = inhibition) at 10uM” value falls from -40.9% to -75.2%.

Compared with C=CCc1ccccc1OCC(O)CN1CCN(c2ccc(C)cc2)CC1 (stereo not shown), C=CCc1ccccc1OCC(O)CN1CCN(c2ccc(OC)cc2)CC1.Cl (stereo not shown) is lower in “hERG current change (%, negative = inhibition) at 10uM” value: -44.7% for the first, -66.5% for the second.

First: Cc1nonc1NC(=O)CSc1nc2cc(Cl)ccc2c2c1CCCC2
Second: CN(Cc1nc(-c2cnccn2)no1)Cc1n[nH]c2c1CCCCC2
The “hERG current change (%, negative = inhibition) at 10uM” value of the first is higher: 2.15% for the first, -0.424% for the second.

Compared with C/C(=N\O)C(C)(C)Nc1ccccc1F, CC(=O)c1cc(Cc2csc(C(C)=O)c2)cs1 is lower in “hERG current change (%, negative = inhibition) at 10uM” value: 4.26% for the first, 2.75% for the second.

First: COc1cc(/C=C/c2[nH]c(=O)[nH]c(=O)c2[N+](=O)[O-])cc(OC)c1O
Second: CCN(C(=O)C1CCCN1S(=O)(=O)c1ccc2c(c1)n(C)c(=O)c(=O)n2C)c1ccccc1 (stereo not shown)
The “hERG current change (%, negative = inhibition) at 10uM” value of the first is higher: 7.26% for the first, -3.32% for the second.

Compared with CCOC(=O)c1c(C)[nH]c(C(=O)C(C)OC(=O)c2cnc(C)cn2)c1C (stereo not shown), CC(=O)c1cc(C(c2csc(C(C)=O)c2)c2csc(C(C)=O)c2)cs1 is lower in “hERG current change (%, negative = inhibition) at 10uM” value: -0.804% for the first, -72.6% for the second.

Compared with CC(=O)c1cc(CN2C(=O)CCC2=O)cs1, Cl.Clc1ccc(CN2C3=NCCN3c3ccccc32)cc1Cl is lower in “hERG current change (%, negative = inhibition) at 10uM” value: 5.27% for the first, -75.9% for the second.

Going from FC(F)(F)c1cccc(-c2nc3nc(Cl)c(Cl)nc3[nH]2)c1 to Cl.Clc1ccc(CN2C3=NCCCN3c3ccccc32)cc1Cl, the “hERG current change (%, negative = inhibition) at 10uM” value falls from 30.4% to -76.3%.

First: Clc1ccc(CN2CCCCCCC2)cc1Cl
Second: Clc1ccc(CN2CCCCCC2)cc1Cl
The “hERG current change (%, negative = inhibition) at 10uM” value of the first is higher: 3.83% for the first, -7.66% for the second.
